# Reference: PubChem BioAssay AID1259418 (Broad Institute, 2018)
# Out of some 3,400 compounds screened, about 840 (25%) were called active. Inconclusive results (about 11%) are left out. Not all results are given here. Results with a measured potency or affinity are listed apart. Values without a mark were called inactive.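 The calls were made as follows: active = fitted half-maximal concentration of signal decrease at or below twice the sample's top tested concentration; inconclusive = flat curve between -70 and -30 percent, or poor fit; inactive = flat within 30 percent, signal rise, or potency above limit.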
# Test: inhibitors of Toxoplasma growth in IFN-γ-primed HeLa – cell-based, ME49Luc, luciferase, 72 h, dose response (AID 1259418)
# Conditions: T. gondii ME49Luc in IFN-y HeLa, stronger effect = lower value, -100% = high-dose IFN-γ control wells; at 19.5 µM unless noted
row,SMILES,max activity
1,COC(=O)c1ccccc1NC(=O)Nc1ccc(-c2nc(-c3ccc(C)cc3C)co2)cc1,13.8% [at 0.16 µM]
2,CSCc1noc(CN2CCCC3(C2)CN(C)C(=O)O3)n1 (stereo not given),41.2%
3,COc1cc(OC)cc(-c2noc(-c3nnn(Cc4nc(-c5ccccc5OC)oc4C)c3C)n2)c1,6.32% [at 0.68 µM]
4,Cc1ccc(-c2nc(CN3CCN(C(=O)Nc4cc(Cl)ccc4C)CC3)c(C)o2)cc1,11.2% [at 10 µM]
5,Cc1ccc(-c2nc(CN3CCN(C(=O)Nc4cc(C)cc(C)c4)CC3)c(C)o2)cc1,9.49% [at 2.6 µM]
6,CCOc1ccc(-c2nc(CN3CCN(C(=O)Nc4ccc(C)c(F)c4)CC3)c(C)o2)cc1,15%
7,CCOc1ccc(-c2nc(CN3CCN(C(=O)Nc4ccc(C)c(C)c4)CC3)c(C)o2)cc1,14.4% [at 0.35 µM]
8,CCOC(=O)CSC1=Nc2ccccc2C2=NC(CCC(=O)NCc3ccccc3OC)C(=O)N12 (stereo not given),28.4% [at 1.35 µM]
9,CC(C)N1CCC2(CC1)CC(COCC1CC1)N(c1ncccn1)C2 (stereo not given),22.4%
10,O=C(CCC1CCCC1)N1CCC2(CC1)Nc1cc(F)ccc1-n1cccc12,4.37%
11,CC(C)[C@H](CO)Nc1nc(Nc2ccc(C(=O)O)c(Cl)c2)c2ncn(C(C)C)c2n1,10.1% [at 10 µM]
12,Cc1nc(-c2ccc(F)cc2)sc1-c1ccc(SCc2ccc(Br)cc2)nn1,10.9% [at 1.35 µM]
13,COCC(=O)N1CCC2(CC1)Nc1ccc(C)c(C)c1-n1cccc12,4.86% [at 10 µM]
14,CCc1nc(OCC(=O)Nc2ccc(Cl)c(C(F)(F)F)c2)c2ccccc2n1,33.2% [at 2.6 µM]
15,CN(C)CCN1CCOCC2(CCCN(C(=O)c3ccc4cc[nH]c4c3)C2)C1 (stereo not given),32.3%
16,Cc1cc(N2CCOCC2)nc2ccc(NC(=O)c3cc4ccccc4[nH]3)cc12,9.53% [at 0.16 µM]
17,COc1ccc(NC(=O)N2CCN(Cc3nc(-c4ccccc4C)oc3C)CC2)cc1,6.09% [at 0.16 µM]
18,O=C(NC1CCC12CCN(Cc1ccoc1)CC2)c1cnccn1 (stereo not given),54.2%
19,Cc1cc(C)c2c(=O)n(Cc3nc(-c4ccccc4)oc3C)c(=O)n(-c3ccccc3)c2n1,11.1% [at 0.35 µM]
20,Cc1cc(C)c2c(=O)n(Cc3nc(-c4ccc(Cl)cc4)oc3C)c(=O)n(-c3ccccc3)c2n1,-16.5%
21,O=C(NC1CCCC1)[C@H]1[C@H](CO)[C@H]2Cn3c(ccc(C4=CCCCC4)c3=O)[C@@H]1N2CC1CC1,28.5% [at 10 µM]
22,COc1ccccc1-c1nc(CSc2nc3c(c(=O)[nH]2)CN(Cc2ccccc2)CC3)c(C)o1,31.5%
23,COCC1CN(C(=O)Cc2ccsc2)Cc2nccn2C1 (stereo not given),35.1%
24,COCCCNc1ncnc2c1cnn2-c1ccc(C)cc1C,11.9% [at 0.16 µM]
25,Cc1ccc(-n2ncc3c(NC(C)(C)C)ncnc32)c(C)c1,53.9%

row,SMILES,max activity
1,CCCCc1ccc(Nc2ncnc3c2cnn3-c2cccc(C)c2)cc1,13.1% [at 5 µM]
2,Cc1ccc(Nc2ncnc3c2cnn3-c2ccc(C)cc2C)cc1,16.5% [at 1.35 µM]
3,CCOc1ccc(-c2nc3c(s2)CN(C(=O)Nc2ccccc2CC)CC3)cc1,124%
4,Cc1oc(-c2cccc(Cl)c2)nc1CN1CCc2c(sc3c2CCCC3)C1c1ccccc1 (stereo not given),20.4%
5,COc1ccc(N2CC(NC(=O)C(=O)c3c(C)[nH]c4ccccc34)CC2=O)cc1 (stereo not given),15.6% [at 2.6 µM]
6,COc1ccc(CC(=O)N2CCC[C@@H]2C(=O)NCCc2csc(-c3ccccc3)n2)cc1Cl,18.7% [at 5 µM]
7,Cc1nc(-c2ccc(F)cc2)sc1-c1ccc(SCc2cccc(F)c2)nn1,25.1%
8,CC(C)c1ccc(S(=O)(=O)N2CCC3(CC2)NCCN=C3NCc2cccc(F)c2)cc1,-18.4%
9,CC(C)c1ccc(S(=O)(=O)N2CCC3(CC2)NCCN=C3NCc2ccccc2)cc1,-31.9%
10,COc1ccc(C2=NC3(CCN(CC(=O)Nc4ccccc4F)CC3)NC2=O)cc1,-25.6% [at 0.35 µM]
11,Cn1nnc2c(NCCc3c[nH]c4ccccc34)ncnc21,6.96% [at 0.35 µM]
12,CCc1c(C)sc2c1CCN(Cc1nc(-c3ccc(OC)cc3)oc1C)C2c1ccccc1 (stereo not given),15.1% [at 5 µM]
13,N#Cc1cccc(-c2ccc(C3[C@@H]4CN(C(=O)Nc5ccc(C(F)(F)F)cc5)C[C@H]3N4)cc2)c1 (stereo not given in full),16.9% [at 10 µM]
14,Clc1cccc(CSc2nc(NC3CCCCC3)c3ccccc3n2)c1,11% [at 10 µM]
15,CCc1onc(C)c1C1CCCN1Cc1cn(C)c2ccc(OC)cc12 (stereo not given),9.05% [at 0.68 µM]
16,COc1ccc(-c2nc(NCCc3ccc(C)cc3)c3ccccc3n2)cc1,14.1% [at 0.16 µM]
17,CCc1ccc(CNc2nc(-c3ccc(Cl)cc3)nc3ccccc23)cc1,24.5%
18,COc1ccc(-c2nc(NCc3ccc4c(c3)OCO4)c3ccccc3n2)cc1,-12% [at 1.35 µM]
19,COc1ccc(-c2nc(NCc3ccc(Cl)cc3)c3ccccc3n2)cc1,-9.43% [at 0.35 µM]
20,COc1ccc(-c2nc(NCCc3ccc(Cl)cc3)c3ccccc3n2)cc1,25.9% [at 0.16 µM]
21,Fc1ccc(CNc2nc(-c3ccc(Cl)cc3)nc3ccccc23)cc1,7.26%
22,CCC(C(=O)N1CSC[C@@H]1C(=O)NCCc1csc(-c2ccccc2)n1)c1ccccc1 (stereo not given in full),16.6% [at 5 µM]
23,COc1cccc(-c2nc3c(s2)CN(C(=O)Nc2ccccc2C)CC3)c1,59.1%
24,CCCCOCCOCCOCc1cc2c(cc1CCC)OCO2,17.6%
25,COc1ccc(-c2nc(Nc3cccc(C)c3)c3ccccc3n2)cc1,-18.2% [at 0.16 µM]

row,SMILES,max activity
1,CCc1nc(OCC(=O)NCc2ccc(OC)cc2)c2ccccc2n1,25.3%
2,C/C=C/c1ccc([C@H]2[C@H](CO)N3C(=O)CN(C(=O)NC4CCCCC4)C[C@@H]23)cc1,19.7%
3,CC(C)C#Cc1ccc([C@@H]2[C@@H](CO)N3C(=O)CN(C(=O)NC4CCCC4)C[C@H]23)cc1,19% [at 10 µM]
4,O=C(Cc1cccnc1)N1CC(=O)N2[C@H](CO)[C@H](c3ccc(/C=C/c4ccccc4)cc3)[C@@H]2C1,20.1% [at 10 µM]
5,O=C(Cc1cccnc1)N1CC(=O)N2[C@H](CO)[C@@H](c3ccc(/C=C/c4ccccc4)cc3)[C@H]2C1,9.82% [at 10 µM]
6,CCc1ccc2c(c1)cc(S(=O)(=O)c1ccccc1)c(=O)n2CC(=O)NCCC1=CCCCC1,-4.67% [at 2.6 µM]
7,Cc1nc(OCC(=O)NCc2ccc(F)cc2)c2ccccc2n1,25% [at 10 µM]
8,CCc1nc(OCC(=O)Nc2ccc(OC)cc2)c2ccccc2n1,-14.2%
9,CC(=O)N1CCN(C(C)C)C(c2nnc3ccc(C(=O)N4CCCC4)cn23)C1 (stereo not given),43.3%
10,COc1ccc(-c2ccc([C@@H]3[C@@H](CO)N4C(=O)CN(Cc5ccccc5)C[C@H]34)cc2)cc1,18% [at 10 µM]
11,COc1ccc(-c2ccc([C@@H]3[C@@H](CO)N4C(=O)CN(Cc5ccccc5)C[C@@H]34)cc2)cc1,9.38% [at 5 µM]
12,COCC(=O)N1CC(=O)N2[C@H](CO)[C@@H](c3ccc(-c4ccccc4F)cc3)[C@H]2C1,43.4%
13,COCC(=O)N1CC(=O)N2[C@H](CO)[C@@H](c3ccc(-c4ccncc4)cc3)[C@H]2C1,45.2%
14,Cc1ccc(CNC(=O)Cn2c(=O)c(S(=O)(=O)c3ccccc3)cc3ccccc32)cc1,11% [at 0.16 µM]
15,Cc1ccc2[nH]c(C(=O)N3CCN(c4ccccn4)CC3)c(NC(=O)c3ccc(Cl)cc3)c2c1,30.8% [at 10 µM]
16,COCC(=O)Nc1ccc(-c2nc(-c3ccc(C)cc3C)co2)cc1,13.9% [at 0.16 µM]
17,O=C(c1ccccc1F)N1CCC2(CC1)Nc1cc(F)ccc1-n1cccc12,-7.85% [at 2.6 µM]
18,CCCCC(=O)Nc1ccc(-c2nc(-c3ccccc3)co2)cc1,9.5% [at 10 µM]
19,COCCCN1CCc2nc(SCc3nc(-c4ccc(OC)cc4)oc3C)[nH]c(=O)c2C1,25.5% [at 0.16 µM]
20,Cc1nc(CCNC(=O)C2CCN(S(=O)(=O)c3ccc(F)c(Cl)c3)CC2)cs1,8.69% [at 5 µM]
21,Cc1ccc(-c2coc(-c3ccc(NC(=O)Nc4cccc(Cl)c4)cc3)n2)cc1,13.6% [at 2.6 µM]
22,COc1ccc(-c2cc(C(=O)Nc3ccc4c(c3)CCC(=O)N4)c3ccccc3n2)cc1,13.4% [at 5 µM]
23,Cc1oc(-c2ccccc2)nc1Cn1nnc(-c2nc(-c3cccc(Cl)c3)no2)c1C,-9.25% [at 5 µM]
24,COc1ccc2[nH]cc(CCNC(=O)c3sc4ncnc(N(C)C5CCCCC5)c4c3C)c2c1,9.31% [at 5 µM]
25,Cc1ccc(-c2coc(-c3ccc(NC(=O)Nc4ccc(F)cc4F)cc3)n2)c(C)c1,9.31% [at 0.68 µM]
